# Data reported in PubChem BioAssay AID743395 (Broad Institute, 2014).
# Among all 1,200 compounds or so, about 480 (40%) were called active. So high a share suggests a set chosen from earlier hits. These entries were drawn from the full list. Results with a measured potency or affinity are listed apart. Unmarked numbers belong to inactive results. No rule for the calls is given here.
# Assay: viability loss in human hepatoma cells – cell-based, CellTiter-Glo luminescence, cherry-pick, set 2, cytotoxicity control, dose response (AID 743395);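 also: 0% = neutral control wells and -100% = positive control wells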
# Conditions: HepG2 viability, CellTiter-Glo ATP luminescence, 72 h; series mostly up to 26 µM; activity change, negative = cytotoxicity: at the top concentration
row,SMILES,"activity change, negative = cytotoxicity"
1,CCOc1ccc2c(c1)C(C)=CC(C)(C)N2S(=O)(=O)c1ccc(F)cc1,-15.7%
2,COc1ccc2c(c1)C(O)C(CO)C(C(=O)O)C2 (stereo not given),-0.564%
3,COc1ccc(S(=O)(=O)N2CC[C@@H]3[C@@H](CO)N(C)c4ccc(-c5ccc(F)cc5)cc4[C@@H]32)cc1,10.9%
4,O=C(Cc1ccccn1)NCC[C@H]1CC[C@H](NC(=O)Nc2ccc(C(F)(F)F)cc2)[C@H](CO)O1,4.87%
5,Fc1ccc2nc(C3CCN(Cc4nc(CC5CC5)no4)CC3)[nH]c2c1,-1.48%
6,N#C/C(=C(/O)c1ccc(Br)s1)c1nc2ccccc2[nH]1,-19.7%
7,CCOC(=O)N1CCN(S(=O)(=O)c2ccc3c(c2)C(C)C(=O)N3)CC1 (stereo not given),-13%
8,Cc1cc2oc(C(=O)NCCc3ccc(S(N)(=O)=O)cc3)c(C)c2cc1C,-9.06%
9,COc1ccccc1C1CC(=O)Nc2cc3c(cc21)OCCO3 (stereo not given),5.01%
10,CCOc1ccccc1NC(=O)CC1SC(=N)N(c2ccccc2)C1=O (stereo not given),-1.66%
11,O=S1(=O)c2ccc(Br)cc2N2CCC[C@H]2CN1Cc1ccccc1,-13.4%
12,O=C(CC1Sc2ccccc2NC1=O)NNc1cccc(Cl)c1Cl (stereo not given),-13.7%
13,CC(=O)OC1CCC2(C)C(=CCC3C2CCC2(C)C3CC3ON=C(C)C32)C1 (stereo not given),-4.59%
14,Cc1ccc(S(=O)(=O)N2C[C@H]3[C@H]4C(=O)N(C)C(=O)[C@H]4CC(=O)[C@H]3[C@@H]2c2ccccc2F)cc1,11.8%
15,CCCNC(=O)N1C[C@@H]2[C@H](c3ccccc31)[C@H](CO)N2Cc1ccc(OC)cc1,-1.83%
16,NS(=O)(=O)c1cc(Cl)c(Cl)c(S(N)(=O)=O)c1,-6.58%
17,COc1ccc(CC(=O)NC(c2ccccc2)c2ccc(C)cc2)c(OC)c1 (stereo not given),15.1%
18,CC(C)NC(=O)NC(=O)COC(=O)c1ccc(S(=O)(=O)Nc2ccccc2)cc1,-0.043%
19,Cc1cc(-c2ccccc2)nc(N(C)NC(=O)C2CC2)c1S(C)(=O)=O,-8.74%
20,CCc1cccc(NC(=O)COC(=O)c2cc([N+](=O)[O-])ccc2N2CCOCC2)c1,-15.3%
21,COc1ccc(C(=O)c2cc([N+](=O)[O-])ccc2N2CCN(C)CC2)cc1,-26.3%
22,O=C(COC(=O)c1cc([N+](=O)[O-])ccc1N1CCOCC1)Nc1c(Cl)cccc1Cl,-4.02%
23,C[C@@H]1CN([C@H](C)CO)S(=O)(=O)c2ccc(/C=C/c3ccccc3)cc2O[C@H]1CN(C)C(=O)NC1CCCCC1,-16.1%
24,COc1cccc(/C=N/NC(=O)C(=O)N/N=C/c2cccc(OC)c2O)c1O,10.6% [at 8 µM]

row,SMILES,"activity change, negative = cytotoxicity"
1,C#CCN(C)CCCOc1ccc(Cl)cc1Cl,-3.84%
2,CC(C)Nc1nc(Nc2ccc(C#N)cc2)c2sccc2n1,-26.4%
3,CCCCNc1cc(C(=O)O)cc(S(N)(=O)=O)c1Oc1ccccc1,1.62%
4,CC[N+]1(CC)CC2=Cc3ccccc3CC2C1 (stereo not given),-11.6%
5,Cc1ccc2c(CN3CCN(S(=O)(=O)c4ccc(Cl)cc4)CC3)cc(=O)oc2c1C,-1.82%
6,C#Cc1ccc(NC(=O)C2(C)CCN2C(=O)c2cc(C)n(C)n2)cc1 (stereo not given),-2.6%
7,CCN1C(=O)c2cccc3c(N)ccc(c23)C1=O,-13.8%
8,Cn1c(NCc2ccccc2F)nc2cc(-c3ccsc3)sc2c1=O,-4%
9,Cc1cc2oc(=O)cc(-c3ccccc3)c2c(C)c1-c1ccc(O)cc1,-5.01%
10,Nc1ccc(-c2c3ccc(=O)cc-3oc3cc(O)ccc23)cc1C(=O)O,-5.54%
11,COC(=O)CNc1cc(S(=O)(=O)N2CCCCC2)ccc1Oc1ccc(C(=O)OC)cc1,11.2%
12,COc1ccc(NC(=O)C(CC(=O)O)Cc2ccc(Cl)cc2)cc1 (stereo not given),12.9%
13,COc1ccccc1CNC(=O)Cn1cnnn1,-10.7%
14,C#Cc1ccc(C(=O)Nc2ccc(N3CCC(C)CC3)c(C(N)=O)c2)cc1,-15.7%
15,Cc1ccc(OCC(=O)Nc2ccc3c(c2)ncn3C)cc1,-12.2%
16,COc1ccccc1/C=C/C=N/NC(=O)CCn1cnc2ccccc21,-31.2%
17,C[C@H]1CN([C@@H](C)CO)S(=O)(=O)c2ccc(C#Cc3ccccc3F)cc2O[C@H]1CN(C)C(=O)c1ccc2c(c1)OCO2,25.8%
18,COc1ccc(/C=N/NC(=O)c2cccnc2)cc1CSc1ccccn1,-16.4%
19,COc1cc(/C=N/NC(=O)c2cc(-c3c(C)nn(-c4ccccc4)c3C)n[nH]2)ccc1O,2.51%
20,CC#CCOCC1CNC(=O)O1 (stereo not given),-6.75%
21,CCCN1[C@H](C(=O)N2CCOCC2)[C@@H](CO)[C@@H]2Cn3c(ccc(/C=C/c4ccccc4)c3=O)[C@@H]21,1.53%
22,O=C(COC(=O)C1CCC1)Nc1cc(S(=O)(=O)N2CCOCC2)ccc1Cl,9.46%
23,CCOc1ccc(S(=O)(=O)N2CCOCC2)cc1NC(=O)CSCC(=O)Nc1ccc(OC)cc1,-6.38%
24,COC(=O)[C@H](CCSC)NC(=O)Cn1cc(C)c(=O)[nH]c1=O,-3.37%

row,SMILES,"activity change, negative = cytotoxicity"
1,COCOc1cccc(CN2CCC2(C)C(=O)Nc2ccc(C)c(O)c2)c1 (stereo not given),-20.5%
2,CCN(C(=O)CSc1nnc(C)n1-c1ccc(C)cc1)c1c(N)n(Cc2ccccc2)c(=O)[nH]c1=O,-6.86%
3,COc1ccc(NC(=O)N(C)C[C@H]2Oc3c(cccc3N(C)C)C(=O)N([C@H](C)CO)C[C@H]2C)cc1,-8.08%
4,Cc1ccc(S(=O)(=O)Nc2ccc3c(c2)C(=O)N([C@@H](C)CO)C[C@H](C)[C@H](CN(C)S(=O)(=O)c2ccc(Cl)cc2)OCCCC[C@@H](C)O3)cc1,7.44%
5,COc1ccc(S(=O)(=O)Nc2ccc3c(c2)C(=O)N([C@@H](C)CO)C[C@H](C)[C@H](CN(C)Cc2ccc(Cl)c(Cl)c2)OCCCC[C@@H](C)O3)cc1,7.33%
6,Cc1ccc(N2CC(C(=O)N(C)CC(=O)Nc3ccc(Cl)c(C(F)(F)F)c3)CC2=O)cc1 (stereo not given),11%
7,COc1ccc(OCC(=O)NNC(=O)CCc2ccccc2)cc1,17.5%
8,Cn1nc(C(=O)NNC(=O)CCOc2ccc(C(C)(C)C)cc2)c2ccccc2c1=O,-16.7%
9,O=c1cc(-c2ccccc2)[nH]c2ccc(F)cc12,-11.9%
10,O=C(Nc1ccc(F)cc1)Nc1ccc(N2CCOCC2)c2nonc12,-14.1%
11,COC(=O)c1ccc(C(=O)NC2CCCc3c2cnn3-c2ccc(C)c(C)c2)cc1 (stereo not given),-8.84%
12,O=C(N/N=C/c1ccccc1OC(F)F)c1cc(-c2ccncc2)nc2ccccc12,-20.7%
13,O=C(CN1CCN(S(=O)(=O)c2ccc(F)c(Cl)c2)CC1)N1CCc2ccccc2C1,-20.4%
14,Cc1ccc(C)c(NC(=O)CSc2nc3c(c(=O)n2C)SC(C)C3)c1 (stereo not given),-11.9%
15,Cc1ccc(NC(=O)c2c(C)noc2C)cc1S(=O)(=O)N1CCOCC1,-6.83%
16,COC(=O)c1c(-c2ccc(C)cc2)csc1NC(=O)c1c(-c2ccccc2)noc1C,-3.85%
17,O=C(CSc1nc2ccccc2n1-c1ccccc1)Nc1ncc(Cl)cc1Cl,-9.54%
18,O=C(COc1ccc(F)cc1Cl)Nc1cccc(S(=O)(=O)N2CCCCCC2)c1,1.09%
19,O=S1(=O)CCN(C(CO)c2ccccc2)CC1 (stereo not given),-12.1%
20,COc1ccc(/C=C2\SC(=O)N(CCNC(=O)C3=COCCO3)C2=O)cc1,-18%
21,CC1(c2ccc3ccccc3c2)CCC(=O)O1 (stereo not given),-3.36%
22,COc1ccc(S(=O)(=O)N2CCN(CCOc3ccccc3Cl)CC2)cc1OC,-28.1%
23,CCCCN1C(=O)/C(=C/C=C2\Oc3ccccc3N2CC)SC1=S,-19.4%
24,COc1cc(/C=C2\SC(=S)N(NC(=O)c3ccncc3)C2=O)ccc1O,-8.91%

row,SMILES,"activity change, negative = cytotoxicity"
1,O=C(CCNS(=O)(=O)c1cccc(C(F)(F)F)c1)NC1CC1,2.26%
2,Clc1ccc(CSc2nncn2-c2ccc3c(c2)OCCO3)cc1,-6.14%
3,O=C(c1cccnc1)N1CC[C@@H]2[C@H](CO)Nc3ccc(C4=CCCCC4)cc3[C@@H]21,-8.51%
4,COc1ccc(S(=O)(=O)N2CC[C@@H]3[C@@H](CO)Nc4ccc(-c5ccc(C#N)cc5)cc4[C@@H]32)cc1,-18.6%
5,COc1ccc(S(=O)(=O)N2CC[C@@H]3[C@@H](CO)Nc4ccc(C5=CCCCC5)cc4[C@@H]32)cc1,-2.3%
6,O=S(=O)(c1ccc(F)cc1)N1CC[C@@H]2[C@@H](CO)Nc3ccc(-c4ccc(F)cc4)cc3[C@@H]21,-28.2%
7,Cc1ccc(S(=O)(=O)N2CCN(C(=O)CN(Cc3ccco3)Cc3cccs3)CC2)cc1,-9.06%
8,CCN(C(=O)COC(=O)c1cccc2ccccc12)c1c(N)n(Cc2ccccc2)c(=O)[nH]c1=O,0.991%
9,O=C(Nc1ccc(F)cc1)C1CCN(C(=O)c2ccc(F)cc2)CC1,-3.03%
10,COc1cccc(-c2nnc(SCC(=O)NC3CCS(=O)(=O)C3)n2C)c1 (stereo not given),12.4%
11,O=C(NCc1ccccn1)c1n[nH]c(=O)c2ccccc12,0.51%
12,CCC(=O)c1ccc(OCC(=O)OCC(=O)N2CCc3ccccc3C2)cc1,-7.38%
13,O=C(Cc1ccsc1)OCC(=O)c1ccccc1,-3.91%
14,CCN(CC)c1ccc2c(cc1=O)[C@@H](NC)CCc1cc(OC)c(OC)c(OC)c1-2,-9.08%
15,COc1c(O[C@@H]2O[C@H](CO)[C@@H](O)[C@H](O)[C@H]2O)cc2c(c1OC)-c1ccc(SC)c(=O)cc1C(NC(C)=O)CC2 (stereo not given in full),4.6%
16,CN[C@H]1CCc2cc(OC)c(OC)c(OC)c2-c2ccc(N(C)CC(OC)OC)c(=O)cc21,-9.88%
17,CO[C@H]1CN(C)C(=O)c2cc(NC(C)=O)ccc2OC[C@H](C)N(C(=O)c2ccncc2)C[C@H]1C,-5.17%
18,CCOC(=O)CSC1=C(C#N)C(c2ccc(C)s2)CC(=O)N1 (stereo not given),-40.3%
19,CN(C(=O)c1ccccc1OC1CCN(S(C)(=O)=O)CC1)C1CCOC1 (stereo not given),-1.38%
20,COCCOC(=O)c1[nH]c2c(c1C)C(=O)CC(c1cccs1)C2 (stereo not given),-10.6%
21,Nc1ccn([C@H]2C[C@H](O)[C@@H](CO)O2)c(=O)n1,1.56%
22,Nc1ccn([C@@H]2O[C@H](C(=O)NCC(F)(F)F)[C@@H](O)[C@H]2O)c(=O)n1,-8.42%
23,O=C1C=CN(C2OC(CO)C(O)C2O)C(=O)C1 (stereo not given),-15.5%
